Experimental data taken from the antibiotic and cytotoxicity screens of Wong et al. (2023).
Screen size: about 39,000 compounds; about 500 (1.3%) were called active. This is one part of a sample in which actives are shown more often than they occur.

What follows are molecules tested on S. aureus RN4220 (assay: growth inhibition call (relative growth <= 0.2)). Details: 50 µM.
In the case of N[C@@H]1CC[C@@H](CCn2cc(C3(O)CCCC3)nn2)O[C@H]1CO, the growth inhibition call is reported as “inactive”.
CC(C)CC#Cc1ccc2c(c1)O[C@@H](CN(C)C(=O)c1ccccn1)[C@H](C)CN([C@@H](C)CO)S2(=O)=O was tested, and the growth inhibition call was “inactive”.
With C[C@H](CO)N1C[C@H](C)[C@H](CN(C)S(C)(=O)=O)Oc2ncc(C#CC(C)(C)O)cc2C1=O the growth inhibition call was “inactive”.
CC(C)NC(=O)N(C)C[C@H]1Oc2ccc(NC(=O)NC3CCCCC3)cc2CC(=O)N([C@H](C)CO)C[C@H]1C was tested, and the growth inhibition call was “inactive”.
In the case of NC[C@H]1O[C@H](O[C@@H]2[C@H](O)[C@@H](O[C@H]3O[C@H](CO)[C@@H](O)[C@H](N)[C@H]3O)[C@H](N)C[C@@H]2N)[C@H](O)[C@@H](O)[C@@H]1O, the growth inhibition call is reported as “inactive”.
For Cc1c2oc3c(C)ccc(C(=O)OC(C)C4NC(=O)C(C(C)C)N(C)C(=O)CN(C)C(=O)C5CCCN5C(=O)C(C(C)C)NC4=O)c3nc-2c(C(=O)OC(C)C2NC(=O)C(C(C)C)N(C)C(=O)CN(C)C(=O)C3CCCN3C(=O)C(C(C)C)NC2=O)c(N)c1=O (centres undefined), the growth inhibition call was “active”.
O=C(C[C@@H]1CC[C@H]2[C@@H](COC[C@H](O)CN2C(=O)Nc2ccc(Cl)c(Cl)c2)O1)NCc1ccncc1 was tested, and the growth inhibition call was “active”.
CCCN(C)C[C@@H]1OCCCC[C@@H](C)Oc2ccc(NC(=O)c3ccccc3)cc2C(=O)N([C@H](C)CO)C[C@@H]1C was tested, and the growth inhibition call was “inactive”.
With C[C@@H]1CN([C@H](C)CO)C(=O)c2cc(NS(=O)(=O)c3cccs3)ccc2O[C@@H](C)CCCCO[C@@H]1CN(C)S(=O)(=O)c1ccc(Cl)cc1 the growth inhibition call was “inactive”.
C[C@@H]1CN([C@@H](C)CO)C(=O)c2cc(NC(=O)c3ccncc3)ccc2O[C@H]1CN(C)Cc1ccc(C(=O)O)cc1 was tested, and the growth inhibition call was “inactive”.
CNC[C@@H]1OCCCC[C@@H](C)Oc2ccc(NC(=O)Nc3ccc(C(F)(F)F)cc3)cc2C(=O)N([C@@H](C)CO)C[C@H]1C was tested, and the growth inhibition call was “inactive”.
For Nc1cccc(-n2cc(CCC(=O)NO)nn2)c1, the growth inhibition call was “inactive”.
CCNC1CC(N)C(OC2OC(CN)=CCC2N)C(O)C1OC1OCC(C)(O)C(NC)C1O.O=S(=O)(O)O.O=S(=O)(O)O (centres undefined) was tested, and the growth inhibition call was “inactive”.
In the case of COc1ccc(NC(=O)N(C)C[C@H]2Oc3ncc(C#C[C@@H](C)O)cc3C(=O)N([C@@H](C)CO)C[C@H]2C)cc1, the growth inhibition call is reported as “inactive”.
With CCn1cc(C(=O)O)c(=O)c2cc(F)c(N3CCN(C(=S)Nc4cc(C(F)(F)F)ccc4Cl)CC3)cc21 the growth inhibition call was “inactive”.
In the case of COc1ccc2c3c([nH]c2c1)[C@@H](CO)N(C[C@]13CCN(CC1)Cc1ccc(cc1)F)C(=O)Nc1ccc(cc1)F, the growth inhibition call is reported as “active”.
With C[C@H](CO)N1C[C@H](C)[C@H](CN(C)C(=O)c2ccccc2)OCCCC[C@H](C)Oc2ccc(NC(=O)CCC(F)(F)F)cc2C1=O the growth inhibition call was “inactive”.
COc1ccc(C=CC(=O)c2ccc(O)cc2O)cc1 was tested, and the growth inhibition call was “inactive”.
Cl.O=C(O)c1cn(-c2ccc(F)cc2)c2cc(N3CCNCC3)c(F)cc2c1=O was tested, and the growth inhibition call was “active”.
In the case of COCCn1cc2c(n1)[C@H](CNC(=O)CS(C)(=O)=O)OCC2, the growth inhibition call is reported as “inactive”.
CCCCc1oc2ccc(NS(C)(=O)=O)cc2c1C(=O)c1ccc(OCCCN(CCCC)CCCC)cc1 was tested, and the growth inhibition call was “active”.
With COc1ccc2ccccc2c1-c1c(OC)ccc2ccccc12 the growth inhibition call was “inactive”.
With C[C@H]1CN([C@@H](C)CO)C(=O)CCCn2nncc2CO[C@@H]1CN(C)S(=O)(=O)c1ccc(Oc2ccccc2)cc1 the growth inhibition call was “inactive”.
With N=C(N=C(N)N)Nc1cc(-c2cccs2)n[nH]1 the growth inhibition call was “inactive”.
In the case of CN1C[C@H](C(N)=O)CC1=O, the growth inhibition call is reported as “inactive”.
With C[C@H](CO)N1C[C@H](C)[C@@H](CN(C)C(=O)Nc2ccccc2)OCCCC[C@H](C)Oc2ccc(NC(=O)Nc3cccc4ccccc34)cc2C1=O the growth inhibition call was “inactive”.
In the case of Cc1nn(C)cc1NC(=O)C[C@H]1CC[C@@H]2[C@H](COc3ccc(NC(=O)C4CCOCC4)cc3C(=O)N2C)O1, the growth inhibition call is reported as “inactive”.
For Cc1cc(C)c(S(N)(=O)=O)cc1S(N)(=O)=O, the growth inhibition call was “inactive”.
With COCC#Cc1ccc([C@H]2[C@H](CO)N3C(=O)CN(C(=O)C4CCOCC4)C[C@@H]23)cc1 the growth inhibition call was “inactive”.
With CN(Cc1ccccc1)C(=O)[C@H](Cc1ccc2ccccc2c1)NC(=O)[C@@H]1CCCN1C(=O)Nc1ccccc1[N+](=O)[O-] the growth inhibition call was “inactive”.
For CN[C@H]1CN(c2ccc3c(=O)c(C(=O)O)cn(-c4nccs4)c3n2)C[C@@H]1OC, the growth inhibition call was “inactive”.
C[C@H]1CN([C@@H](C)CO)C(=O)Cc2cc(NS(=O)(=O)c3ccc(F)cc3)ccc2O[C@@H]1CN(C)S(C)(=O)=O was tested, and the growth inhibition call was “inactive”.
With C[C@@H]1CN([C@H](C)CO)C(=O)c2cc(-c3ccncc3)cnc2O[C@H]1CN(C)C(=O)Nc1ccc2c(c1)OCO2 the growth inhibition call was “inactive”.
With Cc1nnc(SCC2=C(C(=O)O)N3C(=O)[C@@H](N)[C@H]3SC2)s1 the growth inhibition call was “inactive”.
For O=C(CN1CCNCC1)c1ccc(F)cc1, the growth inhibition call was “inactive”.
For C[C@@H]1CN([C@@H](C)CO)C(=O)c2cccc(NS(C)(=O)=O)c2O[C@@H]1CN(C)C(=O)Nc1ccc2c(c1)OCO2, the growth inhibition call was “inactive”.
With C[C@H]1CN([C@@H](C)CO)C(=O)c2cc(C#CCN(C)C)cnc2O[C@@H]1CN(C)C(=O)Nc1cccc(F)c1 the growth inhibition call was “inactive”.
For COC(=O)c1c(-c2c(Cl)cccc2Cl)noc1-c1cnn(-c2cccc(Cl)c2)c1C(F)(F)F, the growth inhibition call was “inactive”.
In the case of COc1ccc2c3c([nH]c2c1)[C@@H](CO)N(Cc1ccc(cc1)Cl)C[C@]13CN(CCc2ccccc2)C1, the growth inhibition call is reported as “active”.
